In publication PMC7862700, “An all-to-all approach to the identification of sequence-specific readers for epigenetic DNA modifications on cytosine” one finds binding signal data, which are given here for six sequences.

What all share (experiment): DAPPL (digital affinity profiling via proximity ligation, sequencing); 10 mM Tris-HCl pH 7.5, 50 mM NaCl, 1 mM DTT, 4% glycerol, room temperature, 30 min; GST-TFs on glutathione beads, 16-mer random dsDNA library, 0.1% formaldehyde crosslink after washing; high values mean tight binding
What all share (details): protein: recombinant; tags: N-terminal GST; dsDNA, one strand shown

In assay [1] the target is T1, ERF (Homo sapiens, UniProt P50548 1-548).
T1 sequence: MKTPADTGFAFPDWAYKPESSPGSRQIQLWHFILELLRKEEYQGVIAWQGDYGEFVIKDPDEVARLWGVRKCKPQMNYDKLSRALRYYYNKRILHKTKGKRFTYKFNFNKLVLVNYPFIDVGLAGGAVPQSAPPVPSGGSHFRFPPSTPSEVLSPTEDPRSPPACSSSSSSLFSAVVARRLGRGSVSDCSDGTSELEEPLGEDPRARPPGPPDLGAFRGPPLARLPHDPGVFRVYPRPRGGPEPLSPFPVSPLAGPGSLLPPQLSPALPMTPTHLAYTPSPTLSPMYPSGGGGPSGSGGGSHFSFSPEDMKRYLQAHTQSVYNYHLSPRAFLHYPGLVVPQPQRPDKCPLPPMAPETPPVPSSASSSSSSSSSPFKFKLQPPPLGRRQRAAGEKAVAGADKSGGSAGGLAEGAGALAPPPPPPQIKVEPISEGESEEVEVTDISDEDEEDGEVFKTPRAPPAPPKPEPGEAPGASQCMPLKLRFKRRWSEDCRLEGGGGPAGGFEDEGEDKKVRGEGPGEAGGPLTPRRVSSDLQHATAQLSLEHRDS
A digest of the protocol:
(§1)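 Beads coated with glutathione captured GST-fused human transcription factors that had been expressed in yeast, and the factors were then given DNA barcodes and pooled with a tag-only sample. The pools were incubated with 200 nmole of a random double-stranded 16-mer DNA library in Tris/NaCl/DTT/glycerol buffer for 30 min at room temperature, washed, crosslinked with 0.1% formaldehyde and proximity-ligated with BsaI/T4 ligase at 37 °C for 1 h. PCR amplification and Illumina NextSeq500 sequencing came last. Binding signal is each hexamer's read frequency for a factor divided by its frequency for the tag-only sample.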

Assay [2] addresses T2, ETV3L (Homo sapiens, UniProt Q6ZN32 1-361).
T2 sequence: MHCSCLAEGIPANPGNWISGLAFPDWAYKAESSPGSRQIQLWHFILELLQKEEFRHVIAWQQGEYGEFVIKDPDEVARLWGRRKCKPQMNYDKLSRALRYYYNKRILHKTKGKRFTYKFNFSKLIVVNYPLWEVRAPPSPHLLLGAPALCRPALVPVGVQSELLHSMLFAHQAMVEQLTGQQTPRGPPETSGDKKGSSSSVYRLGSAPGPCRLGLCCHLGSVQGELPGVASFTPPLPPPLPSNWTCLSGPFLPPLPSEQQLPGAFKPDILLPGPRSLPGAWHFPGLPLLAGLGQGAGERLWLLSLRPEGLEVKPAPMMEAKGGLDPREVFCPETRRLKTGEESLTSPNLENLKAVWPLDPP
The gist of the method: as §1

Assay [3] concerns the target T3, ETS2 (Homo sapiens, UniProt P15036 1-469).
T3 sequence: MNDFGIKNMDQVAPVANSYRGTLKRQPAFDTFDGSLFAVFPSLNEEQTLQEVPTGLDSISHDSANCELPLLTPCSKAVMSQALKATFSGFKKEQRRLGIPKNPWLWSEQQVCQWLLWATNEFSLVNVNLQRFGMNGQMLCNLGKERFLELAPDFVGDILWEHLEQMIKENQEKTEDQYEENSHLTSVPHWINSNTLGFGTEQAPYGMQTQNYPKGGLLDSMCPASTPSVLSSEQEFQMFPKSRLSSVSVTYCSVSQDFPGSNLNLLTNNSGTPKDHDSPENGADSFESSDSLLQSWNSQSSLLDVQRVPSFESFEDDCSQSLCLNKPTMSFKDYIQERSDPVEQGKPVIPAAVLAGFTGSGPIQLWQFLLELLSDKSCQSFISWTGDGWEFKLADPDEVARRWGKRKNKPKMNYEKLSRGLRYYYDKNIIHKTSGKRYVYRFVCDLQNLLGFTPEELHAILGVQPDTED
The gist of the method:
as §1

For assay [4], the target named is T4, SPDEF (Homo sapiens, UniProt O95238 1-335).
T4 sequence: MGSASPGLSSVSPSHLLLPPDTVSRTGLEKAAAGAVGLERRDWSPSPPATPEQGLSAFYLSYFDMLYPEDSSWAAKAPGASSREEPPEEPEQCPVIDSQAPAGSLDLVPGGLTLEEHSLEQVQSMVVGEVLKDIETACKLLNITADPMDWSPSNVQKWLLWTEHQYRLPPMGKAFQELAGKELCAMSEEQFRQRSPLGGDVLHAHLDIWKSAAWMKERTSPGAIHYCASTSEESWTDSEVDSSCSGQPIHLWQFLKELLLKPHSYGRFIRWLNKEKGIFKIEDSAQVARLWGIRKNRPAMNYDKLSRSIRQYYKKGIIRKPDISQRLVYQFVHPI
The gist of the method:
as §1

Assay [5] has as its target T5, ETV7 (Homo sapiens, UniProt Q9Y603 1-341).
T5 sequence: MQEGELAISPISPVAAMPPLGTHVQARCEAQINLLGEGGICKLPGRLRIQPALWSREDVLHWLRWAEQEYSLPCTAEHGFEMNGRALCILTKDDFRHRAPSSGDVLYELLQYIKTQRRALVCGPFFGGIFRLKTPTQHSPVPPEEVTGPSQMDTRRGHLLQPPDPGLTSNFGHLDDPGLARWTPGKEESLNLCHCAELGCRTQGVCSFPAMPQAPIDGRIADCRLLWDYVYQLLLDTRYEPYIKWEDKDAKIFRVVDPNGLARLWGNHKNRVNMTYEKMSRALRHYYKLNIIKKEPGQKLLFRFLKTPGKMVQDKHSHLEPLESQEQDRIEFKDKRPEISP
A digest of the protocol: as §1

Assay [6] concerns the target T6, ELF5 (Homo sapiens, UniProt Q9UKW6-2 1-255).
T6 sequence: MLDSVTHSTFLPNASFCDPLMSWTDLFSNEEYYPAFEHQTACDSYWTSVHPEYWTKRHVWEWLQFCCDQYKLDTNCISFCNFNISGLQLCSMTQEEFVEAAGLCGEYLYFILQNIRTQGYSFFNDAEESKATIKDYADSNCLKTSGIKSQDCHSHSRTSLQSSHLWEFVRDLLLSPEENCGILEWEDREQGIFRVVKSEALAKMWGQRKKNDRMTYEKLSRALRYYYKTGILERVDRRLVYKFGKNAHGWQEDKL
A digest of the protocol:
as §1

Assay [7] addresses T7, ETV3 (Homo sapiens, UniProt P41162-2 1-143).
T7 sequence: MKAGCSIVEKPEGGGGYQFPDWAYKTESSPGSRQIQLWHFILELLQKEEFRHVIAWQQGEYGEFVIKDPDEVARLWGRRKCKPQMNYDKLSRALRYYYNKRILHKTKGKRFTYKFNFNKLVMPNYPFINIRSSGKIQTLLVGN
A digest of the protocol:
as §1

Assay [8] has as its target ETV6 (Homo sapiens, UniProt P41212 1-452). The gist of the method: as §1

Sequence of ETV6 (P41212 whole entry): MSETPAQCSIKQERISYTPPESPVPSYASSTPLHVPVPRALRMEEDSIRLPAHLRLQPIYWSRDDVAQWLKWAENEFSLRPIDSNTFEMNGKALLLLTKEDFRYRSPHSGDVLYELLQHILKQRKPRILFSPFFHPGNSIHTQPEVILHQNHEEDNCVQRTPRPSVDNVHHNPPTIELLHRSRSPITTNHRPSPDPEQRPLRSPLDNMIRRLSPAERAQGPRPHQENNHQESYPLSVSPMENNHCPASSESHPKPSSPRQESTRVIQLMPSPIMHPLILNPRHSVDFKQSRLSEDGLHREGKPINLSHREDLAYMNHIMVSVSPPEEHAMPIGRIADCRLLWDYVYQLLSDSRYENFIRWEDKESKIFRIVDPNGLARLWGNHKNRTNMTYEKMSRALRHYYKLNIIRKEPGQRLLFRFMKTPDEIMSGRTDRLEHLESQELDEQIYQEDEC

Turning to CTCGTT, the binding signal in assay [1] is 1.4 fold enrichment (6-mer frequency, TF over GST control); in assay [2], 1.43 fold enrichment (6-mer frequency, TF over GST control); in assay [3] it was 1.27 fold enrichment (6-mer frequency, TF over GST control); in assay [4], 1.27 fold enrichment (6-mer frequency, TF over GST control); in assay [5], 1.37 fold enrichment (6-mer frequency, TF over GST control); in assay [6], 1.44 fold enrichment (6-mer frequency, TF over GST control). In addition, the binding signal in assay [7] is 1.25 fold enrichment (6-mer frequency, TF over GST control); in assay [8] it was 1.23 fold enrichment (6-mer frequency, TF over GST control).

In the case of CCCGAT, the binding signal is 1.22 fold enrichment (6-mer frequency, TF over GST control) in assay [1]; 1.14 fold enrichment (6-mer frequency, TF over GST control) in assay [2]; 1.23 fold enrichment (6-mer frequency, TF over GST control) in assay [3]; 1.11 fold enrichment (6-mer frequency, TF over GST control) in assay [4]; 1.24 fold enrichment (6-mer frequency, TF over GST control) in assay [5]; 1.24 fold enrichment (6-mer frequency, TF over GST control) in assay [6]. In addition, the binding signal in assay [7] was 1.21 fold enrichment (6-mer frequency, TF over GST control); in assay [8] it was 1.06 fold enrichment (6-mer frequency, TF over GST control).

TAACTA: the binding signal in assay [1] was 1.38 fold enrichment (6-mer frequency, TF over GST control); in assay [2] it was 1.21 fold enrichment (6-mer frequency, TF over GST control); in assay [3], 1.4 fold enrichment (6-mer frequency, TF over GST control); in assay [4] it was 1.26 fold enrichment (6-mer frequency, TF over GST control); in assay [5], 1.29 fold enrichment (6-mer frequency, TF over GST control); in assay [6], 1.3 fold enrichment (6-mer frequency, TF over GST control). For the same sequence, the binding signal is 1.29 fold enrichment (6-mer frequency, TF over GST control) in assay [7] and 1.36 fold enrichment (6-mer frequency, TF over GST control) in assay [8].

In the case of CTCCAA, the binding signal in assay [1] is 1.32 fold enrichment (6-mer frequency, TF over GST control); in assay [2], 1.28 fold enrichment (6-mer frequency, TF over GST control); in assay [3], 1.32 fold enrichment (6-mer frequency, TF over GST control); in assay [4], 1.33 fold enrichment (6-mer frequency, TF over GST control); in assay [5] it was 1.52 fold enrichment (6-mer frequency, TF over GST control); in assay [6], 1.23 fold enrichment (6-mer frequency, TF over GST control). Moreover, the binding signal is 1.23 fold enrichment (6-mer frequency, TF over GST control) in assay [7] and 1.28 fold enrichment (6-mer frequency, TF over GST control) in assay [8].

For the sequence TGATCT, the binding signal in assay [1] is 1.35 fold enrichment (6-mer frequency, TF over GST control); in assay [2], 1.1 fold enrichment (6-mer frequency, TF over GST control); in assay [3], 1.31 fold enrichment (6-mer frequency, TF over GST control); in assay [4], 1.23 fold enrichment (6-mer frequency, TF over GST control); in assay [5], 1.11 fold enrichment (6-mer frequency, TF over GST control); in assay [6], 1.22 fold enrichment (6-mer frequency, TF over GST control). Further, the binding signal is 1.25 fold enrichment (6-mer frequency, TF over GST control) in assay [7] and 1.06 fold enrichment (6-mer frequency, TF over GST control) in assay [8].

Take CTTCAG: the binding signal in assay [1] is 1.27 fold enrichment (6-mer frequency, TF over GST control); in assay [2], 1.26 fold enrichment (6-mer frequency, TF over GST control); in assay [3], 1.33 fold enrichment (6-mer frequency, TF over GST control); in assay [4] it was 1.34 fold enrichment (6-mer frequency, TF over GST control); in assay [5] it was 1.29 fold enrichment (6-mer frequency, TF over GST control); in assay [6], 1.35 fold enrichment (6-mer frequency, TF over GST control). Also, the binding signal in assay [7] was 1.17 fold enrichment (6-mer frequency, TF over GST control); in assay [8], 1.37 fold enrichment (6-mer frequency, TF over GST control).
